# Assay results reported in PubChem BioAssay (NCI).
# About 83,000 compounds went through this panel and 20% of them were active in at least one assay; those are over-represented in the sample as a whole.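 In brief: 96-well plates, 48 h treatment, single concentration, percent growth endpoint.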 Unmarked numbers belong to inactive results. The source made the active and inactive calls. How the source made its calls: active means growth percent below 10; inactive means the rest.
# Tested on: HCT-116 colon
# Assay: NCI-60 one-dose screen, 48 h (100 = growth as untreated, 0 = no growth, -100 = all killed)
# Details: 10 µM unless noted
row,Structure (SMILES),growth
1,Brc1ccc(-c2nc3ccccc3s2)cc1,89.4%
2,c1cc[c]([Bi]([c]2ccccc2)[c]2ccccc2)cc1,104%
3,O=C1/C(=N\c2cc(=O)[nH]n2S(=O)(=O)c2ccccc2)Nc2ccccc21,99.3%
4,COc1ccc(/C=C/C(=O)/C=C/c2cc3ccccc3[nH]c2=O)cc1,-30.8% (active)
5,C/C=C/C/C=C/[C@H](C)C[C@H](O)[C@@H]1C[C@@H]2O[C@H]2/C=C/[C@@H]2OC(C)(C)O[C@H]2/C=C/C[C@H](C)CC(=O)O1,18.6%
6,COC1(OC)N=C(N)C2(C#N)C3(C(=O)Nc4ccccc43)C12C#N (stereo unspecified),81.6%
7,C/C=C/C/C=C/[C@H](C)C[C@H](O)[C@@H]1C[C@@H]2O[C@H]2/C=C/[C@H](O)[C@@H](O)/C=C/C[C@H](C)CC(=O)O1,70.6%
8,COc1cc(-c2nc3c(c(C)nc4c3nnn4-c3ccccc3)c(=O)o2)cc(OC)c1OC,99.3%
9,CCC(C)C1NC(=O)C(CC(C)C)NC(=O)C(C)NC(=O)C(C(C)C)NC(=O)C(CCCCN)NC(=O)C(CC(C)C)NC(=O)C(C(C)C)NC(=O)[C@H](C)NC(=O)C(C(C)CC)NC(=O)C(CCCN=C(N)N)NC(=O)C(CCCCN)NC(=O)C(CCCN=C(N)N)NC(=O)C(CCCCN)NC(=O)C([C@H](C)CC)NC(=O)C(CCCCN)NC1=O (stereo partly specified),3.67% (active)
10,COc1ccc(-c2nc(SCC(C)C)nc(Nc3ccc(C(=O)O)cc3)c2C#N)cc1,85.1%
11,O=S(=O)(O)CCI,98.3%
12,Nc1nc2c(c3cnccc13)C(c1cccc(Cl)c1)Cc1cnccc1-2 (stereo unspecified),6.83% (active)
13,Oc1ccccc1\C=N/N=C/C=C/c1ccccc1,103%
14,COC(=O)c1ccc2[nH]c(O)c(C(=Nc3ccc(N(C)C(=O)CN4CCN(C)CC4)cc3)c3ccc(N)cc3)c2c1,41.4%
15,CC(C)OC(=O)c1ccc2n1CCCc1cnc(Nc3ccccc3)nc1-2,73.2%
16,CC(=O)Nc1ccc(C(=O)/C=C/c2ccc(N(C)C)cc2)cc1,102%
17,CCOC(=O)C1=C(c2ccccc2)NC(=O)NC1CN1C(=O)c2ccccc2C1=O (stereo unspecified),99.6%
18,CC/C(=N\Nc1nc2ccccc2n1C)c1ccccn1,11.7%
19,CCCCCCC(C)N(CC(C)(C)O)C(=O)c1ccc([N+](=O)[O-])cc1 (stereo unspecified),91.3%

row,Structure (SMILES),growth
1,O=C1C(=O)c2ccccc2C(O)=C1CCCc1ccc(Oc2ccccc2)cc1,22.1%
2,C=C[C@]1(C)C=C2C(=O)[C@@]3(O)OC[C@@]4(CCCC(C)(C)C43O)C2(O)C(O)C1 (stereo partly specified),-79.6% (active)
3,COc1ccc(/C=C2\CCCC3=C2N=C2SC=NN2C3c2ccc(OC)c(OC)c2)cc1OC (stereo unspecified),8.93% (active)
4,CC(C)(C)c1ccc(OCCOC(=O)CBr)cc1,83.7%
5,c1cc(C2CCCCC2)ccc1OCCCCCCN1CCNCC1,-61.7% (active)
6,CCOC(=O)c1c2c(cn1Cc1ccccc1)-c1oncc1CC2,90.5%
7,CC(=O)c1ccc2c(c1)c1ccccc1n2C,96.7%
8,CCCCN(CCCC)CCCNc1c2c(nc3ccc(Cl)cc13)CCCC2,57.6%
9,COc1ccc(Cn2cc3c(c2)-c2oncc2CC3)cc1OC,4.37% (active)
10,NC(=O)c1c(Nc2ccccc2)nn2cc(-c3nc4ccccc4s3)c(N)nc12,99.1%
11,COC(=O)c1ccc2[nH]c(O)c(C(=Nc3ccc(N(C)C(=O)CN4CCN(C)CC4)cc3)c3cccc(OC)c3)c2c1,-5.68% (active)
12,Cc1nc2c(nnn2-c2ccccc2)c2nc(-c3ccc(Cl)cc3)oc(=O)c12,109%
13,COc1ccc(-c2nnc(SCC(=O)Nc3ccc(C(=O)/C=C/c4cc(OC)c(OC)c(OC)c4)cc3)n2-c2ccccc2)cc1OC,-84.5% [100 µM] (active)
14,CCc1ccc(C(=Nc2ccc(N(C)C(=O)CN3CCN(C)CC3)cc2)c2c(O)[nH]c3ccc(C(=O)OC)cc23)cc1,-67.9% (active)
15,Cc1ccc(C(C)C)c(OCc2ccc(C(=O)N/N=C/c3cccc(O)c3O)cc2)c1,20.4%
16,C/C(=N\Nc1ccc(Cl)cn1)c1ccc2ccccc2n1,6.22% (active)
17,CCOC(=O)c1ccc2n1CCCc1cnc(NC(C)=O)nc1-2,107%
18,COC(=O)c1ccc2[nH]c(O)c(C(=Nc3ccc(N(C)C(=O)CN4CCN(C)CC4)cc3)c3ccc(C)cc3)c2c1,-66.1% (active)

# Tested on: HCC-2998 colon
# Assay: as above
# Details: 10 µM unless noted
row,Structure (SMILES),growth
1,Brc1ccc(-c2nc3ccccc3s2)cc1,110%
2,c1cc[c]([Bi]([c]2ccccc2)[c]2ccccc2)cc1,96.5%
3,O=C1/C(=N\c2cc(=O)[nH]n2S(=O)(=O)c2ccccc2)Nc2ccccc21,104%
4,COc1ccc(/C=C/C(=O)/C=C/c2cc3ccccc3[nH]c2=O)cc1,96.7%
5,C/C=C/C/C=C/[C@H](C)C[C@H](O)[C@@H]1C[C@@H]2O[C@H]2/C=C/[C@@H]2OC(C)(C)O[C@H]2/C=C/C[C@H](C)CC(=O)O1,71.9%
6,COC1(OC)N=C(N)C2(C#N)C3(C(=O)Nc4ccccc43)C12C#N (stereo unspecified),103%
7,C/C=C/C/C=C/[C@H](C)C[C@H](O)[C@@H]1C[C@@H]2O[C@H]2/C=C/[C@H](O)[C@@H](O)/C=C/C[C@H](C)CC(=O)O1,95.1%
8,COc1cc(-c2nc3c(c(C)nc4c3nnn4-c3ccccc3)c(=O)o2)cc(OC)c1OC,130%
9,CCC(C)C1NC(=O)C(CC(C)C)NC(=O)C(C)NC(=O)C(C(C)C)NC(=O)C(CCCCN)NC(=O)C(CC(C)C)NC(=O)C(C(C)C)NC(=O)[C@H](C)NC(=O)C(C(C)CC)NC(=O)C(CCCN=C(N)N)NC(=O)C(CCCCN)NC(=O)C(CCCN=C(N)N)NC(=O)C(CCCCN)NC(=O)C([C@H](C)CC)NC(=O)C(CCCCN)NC1=O (stereo partly specified),16.7%
10,COc1ccc(-c2nc(SCC(C)C)nc(Nc3ccc(C(=O)O)cc3)c2C#N)cc1,97.7%
11,O=S(=O)(O)CCI,110%
12,Nc1nc2c(c3cnccc13)C(c1cccc(Cl)c1)Cc1cnccc1-2 (stereo unspecified),41.7%
13,Oc1ccccc1\C=N/N=C/C=C/c1ccccc1,95.3%
14,COC(=O)c1ccc2[nH]c(O)c(C(=Nc3ccc(N(C)C(=O)CN4CCN(C)CC4)cc3)c3ccc(N)cc3)c2c1,108%
15,CC(C)OC(=O)c1ccc2n1CCCc1cnc(Nc3ccccc3)nc1-2,104%
16,CC(=O)Nc1ccc(C(=O)/C=C/c2ccc(N(C)C)cc2)cc1,102%
17,CCOC(=O)C1=C(c2ccccc2)NC(=O)NC1CN1C(=O)c2ccccc2C1=O (stereo unspecified),62.9%
18,CC/C(=N\Nc1nc2ccccc2n1C)c1ccccn1,32.3%
19,CCCCCCC(C)N(CC(C)(C)O)C(=O)c1ccc([N+](=O)[O-])cc1 (stereo unspecified),115%
20,O=C1C(=O)c2ccccc2C(O)=C1CCCc1ccc(Oc2ccccc2)cc1,103%

row,Structure (SMILES),growth
1,COc1ccc(/C=C2\CCCC3=C2N=C2SC=NN2C3c2ccc(OC)c(OC)c2)cc1OC (stereo unspecified),57.1%
2,CC(C)(C)c1ccc(OCCOC(=O)CBr)cc1,104%
3,c1cc(C2CCCCC2)ccc1OCCCCCCN1CCNCC1,12.9%
4,CCOC(=O)c1c2c(cn1Cc1ccccc1)-c1oncc1CC2,111%
5,C/C(=N\Nc1cccc(Cl)n1)c1ccccn1,32.6%
6,CC(=O)c1ccc2c(c1)c1ccccc1n2C,100%
7,CCCCN(CCCC)CCCNc1c2c(nc3ccc(Cl)cc13)CCCC2,82.8%
8,COc1ccc(Cn2cc3c(c2)-c2oncc2CC3)cc1OC,-37.5% (active)
9,C/C(=N\Nc1ccc(Cl)cn1)c1ccccn1,27%
10,NC(=O)c1c(Nc2ccccc2)nn2cc(-c3nc4ccccc4s3)c(N)nc12,97.3%
11,COC(=O)c1ccc2[nH]c(O)c(C(=Nc3ccc(N(C)C(=O)CN4CCN(C)CC4)cc3)c3cccc(OC)c3)c2c1,20.3%
12,Cc1nc2c(nnn2-c2ccccc2)c2nc(-c3ccc(Cl)cc3)oc(=O)c12,111%
13,Clc1ccc(N/N=C(/c2ccccc2)c2ccccn2)nc1,45.1%
14,COc1ccc(-c2nnc(SCC(=O)Nc3ccc(C(=O)/C=C/c4cc(OC)c(OC)c(OC)c4)cc3)n2-c2ccccc2)cc1OC,8.22% [100 µM] (active)
15,CCc1ccc(C(=Nc2ccc(N(C)C(=O)CN3CCN(C)CC3)cc2)c2c(O)[nH]c3ccc(C(=O)OC)cc23)cc1,-92% (active)
16,Cc1ccc(C(C)C)c(OCc2ccc(C(=O)N/N=C/c3cccc(O)c3O)cc2)c1,45.7%
17,C/C(=N\Nc1ccc(Cl)cn1)c1ccc2ccccc2n1,38.1%
18,CCOC(=O)c1ccc2n1CCCc1cnc(NC(C)=O)nc1-2,122%
19,COC(=O)c1ccc2[nH]c(O)c(C(=Nc3ccc(N(C)C(=O)CN4CCN(C)CC4)cc3)c3ccc(C)cc3)c2c1,9.34% (active)
